# Source: PubChem (National Center for Advancing Translational Sciences (NCATS))
# Hits are enriched below; roughly 8.2% of the tested compounds scored in any of these assays.
# MCF10A rerep: induces DNA re-replication in MCF 10a normal breast cells | 350,000 tested, 2.9% active | MCF 10A DNA re-replication, Hoechst nuclear intensity, 48 h | Potency, µM (series often up to 46.1 µM), inactives show at the highest dose activity, positive = re-replication, most hits filed as activators; also: % of control where 0% means no effect; nearly all actives have a fitted effect of over 50% in size
# SW480 rereplic: inducers of DNA re-replication in SW480 colon cancer cells. 340,000 tested, 1.8% active. Potency, µM (highest dose often 46.1 µM), without a hit: top-dose re-replication activation, hits mostly activators. SW480 DNA re-replication, Hoechst DNA content imaging, 48 h. AID 624297; also: % of control where 0% means no effect; nearly all actives have a fitted effect of over 55% in size
#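 Quantitative HTS format with DMSO vehicle controls; 48 hr drug incubation at 37 C, then 40 min Hoechst staining and scanning imager measurement at 405 nm excitation.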
# KB-V1 MDR tox: KB-V1 MDR subline cytotoxicity; Potency, µM (doses to about 46.1 µM), most hits filed as cytotoxic; 400,000 tested, 3.4% active; AID 1347076; KB-V1 MDR cells viability, CellTiter-Glo, 72 h; also: % is scaled to controls: 0 for no effect and ±100 for the full control effect; nearly all actives have a fitted effect of over 60% in size
#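 KB-V1 cells (P-gp-expressing MDR subline of KB-3-1) in phenol-red-free DMEM with 10% FBS were exposed to library compounds over a concentration series for 72 h at 37 degrees C. Viability read by CellTiter-Glo luminescence; concentration-effect curves fitted after normalization.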
# ELG1 DNA repair: inhibitors of ELG1-dependent DNA repair in HEK293T cells; Potency, µM (series often up to 46.1 µM), for inactives: at the top dose activity change, negative = inhibition, actives largely listed as inhibitors; AID 504467; HEK293T ELG1-luciferase reporter, luminescence, 16 h; DNA damage induced by 5-fluorouridine; 330,000 tested, 2.3% active; also: % is scaled to controls: 0 for no effect and ±100 for the full control effect; nearly all actives have a fitted effect of over 55% in size
#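 Overnight (16 hr) co-exposure of 2,000 cells/well to 5-fluorouridine and compound at 37 °C preceded detection. Luciferase was quantified via ONE-Glo luminescence; loss of signal denotes inhibition.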
# KB-3-1 tox: kills parental KB-3-1 adenocarcinoma cells. AID 1347075. 400,000 tested, 1.4% active. Potency, µM (top dose mostly 46.1 µM), most hits filed as cytotoxic. KB-3-1 viability, CellTiter-Glo ATP luminescence, 72 h; also: % is scaled to controls: 0 for no effect and ±100 for the full control effect; nearly all actives have a fitted effect of over 60% in size
#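 Parental KB-3-1 viability, qHTS format: 72 h compound exposure, 37 °C; CellTiter-Glo; media-only wells and DMSO plates as controls; concentration-effect fits on corrected data.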
# ELG1 Luc conf: confirmation of human ELG1-dependent DNA repair inhibitors; 670 tested, 68% active; Potency, µM (doses to about 46.1 µM), without a hit: at the top dose activity change, negative = inhibition, most hits filed as inhibitors; shares compounds with ELG1 DNA repair; AID 624248; HEK293T ELG1-luciferase levels, luminescence; cells co-treated with 5-fluorouridine; also: % is scaled to controls: 0 for no effect and ±100 for the full control effect; nearly all actives have a fitted effect of over 55% in size
# Target sequence (Q96QE3 whole entry, looked up): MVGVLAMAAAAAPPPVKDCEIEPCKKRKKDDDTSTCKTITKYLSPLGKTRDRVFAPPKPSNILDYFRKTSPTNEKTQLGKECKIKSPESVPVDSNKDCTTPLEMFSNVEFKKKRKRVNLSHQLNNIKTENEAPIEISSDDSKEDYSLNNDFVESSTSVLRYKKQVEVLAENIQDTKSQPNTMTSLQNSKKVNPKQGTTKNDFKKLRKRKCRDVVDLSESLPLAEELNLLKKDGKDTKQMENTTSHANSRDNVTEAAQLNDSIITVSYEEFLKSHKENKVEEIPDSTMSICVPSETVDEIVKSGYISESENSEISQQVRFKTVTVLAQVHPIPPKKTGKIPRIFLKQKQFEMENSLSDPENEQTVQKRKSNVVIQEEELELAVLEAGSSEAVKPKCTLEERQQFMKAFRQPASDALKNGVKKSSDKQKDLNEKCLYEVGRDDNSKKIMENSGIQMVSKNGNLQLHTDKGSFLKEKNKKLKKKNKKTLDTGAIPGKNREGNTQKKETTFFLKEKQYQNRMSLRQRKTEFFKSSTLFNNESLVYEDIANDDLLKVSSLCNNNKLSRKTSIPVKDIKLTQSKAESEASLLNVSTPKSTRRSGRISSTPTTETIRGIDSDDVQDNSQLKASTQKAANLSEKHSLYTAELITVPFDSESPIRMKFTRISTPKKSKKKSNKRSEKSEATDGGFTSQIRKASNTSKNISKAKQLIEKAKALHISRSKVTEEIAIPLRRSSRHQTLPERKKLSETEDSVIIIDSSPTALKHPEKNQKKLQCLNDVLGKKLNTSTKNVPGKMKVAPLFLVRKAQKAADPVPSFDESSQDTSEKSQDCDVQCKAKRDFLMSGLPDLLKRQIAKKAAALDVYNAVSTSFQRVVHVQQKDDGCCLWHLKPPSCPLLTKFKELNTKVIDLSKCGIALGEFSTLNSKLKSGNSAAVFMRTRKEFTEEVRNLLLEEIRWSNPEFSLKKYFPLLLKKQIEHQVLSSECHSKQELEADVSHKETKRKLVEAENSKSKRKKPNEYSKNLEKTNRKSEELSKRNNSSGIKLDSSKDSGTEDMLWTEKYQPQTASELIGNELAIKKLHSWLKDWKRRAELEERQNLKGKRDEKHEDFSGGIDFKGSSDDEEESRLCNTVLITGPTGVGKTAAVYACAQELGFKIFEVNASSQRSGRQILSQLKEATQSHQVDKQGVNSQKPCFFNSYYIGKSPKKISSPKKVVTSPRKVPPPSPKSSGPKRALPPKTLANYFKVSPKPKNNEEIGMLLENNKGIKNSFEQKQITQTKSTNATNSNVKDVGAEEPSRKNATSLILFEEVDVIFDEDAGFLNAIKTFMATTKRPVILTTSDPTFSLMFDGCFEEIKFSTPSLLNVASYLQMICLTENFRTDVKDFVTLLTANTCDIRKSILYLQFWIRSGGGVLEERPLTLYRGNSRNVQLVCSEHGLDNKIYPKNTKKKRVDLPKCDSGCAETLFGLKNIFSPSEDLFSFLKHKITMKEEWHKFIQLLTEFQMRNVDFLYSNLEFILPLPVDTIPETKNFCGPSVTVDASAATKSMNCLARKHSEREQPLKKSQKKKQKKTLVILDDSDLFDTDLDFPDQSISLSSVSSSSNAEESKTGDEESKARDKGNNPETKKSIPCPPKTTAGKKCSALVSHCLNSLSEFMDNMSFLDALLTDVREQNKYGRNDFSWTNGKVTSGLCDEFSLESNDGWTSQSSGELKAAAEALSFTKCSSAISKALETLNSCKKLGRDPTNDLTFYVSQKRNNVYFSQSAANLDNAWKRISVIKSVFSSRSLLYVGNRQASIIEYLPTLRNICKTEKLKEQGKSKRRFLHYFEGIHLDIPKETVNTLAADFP
# ELG1 MMS Luc: inhibits ELG1-dependent repair under MMS stimulation in HEK293T cells; shares compounds with ELG1 DNA repair; HEK293T luciferase-tagged ELG1 level, MMS stimulated; Potency, µM (doses to about 46.1 µM), for inactives: at the top dose activity change, negative = inhibition, hits mostly inhibitors; 670 tested, 53% active; AID 624249; also: % is scaled to controls: 0 for no effect and ±100 for the full control effect; nearly all actives have a fitted effect of over 60% in size
# ELG1 5FU viab: confirmation of ELG1 repair inhibitors: viability with 5FU; AID 624250; Potency, µM (titrated, usually from 46.1 µM), for inactives: at the highest dose activity change, negative = viability loss, hits mostly cytotoxic; cell viability with 5-FU, ELG1-dependent repair; 670 tested, under 10 active; shares compounds with ELG1 DNA repair;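 also: ELG1-luc HEK293T cells cotreated with 5-fluorouridine at 10 µM final; viability measured 16 h after compound addition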
# ELG1 MMS viab: confirmation of ELG1 repair inhibitors: viability with MMS | 670 tested, 33% active | shares compounds with ELG1 DNA repair | Potency, µM (titrated, usually from 46.1 µM), inactives show top-dose activity change, negative = viability loss, actives largely listed as cytotoxic | Cell viability with MMS, ELG1-dependent DNA repair;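 also: ELG1-luc HEK293T cells co-treated with 10 µM MMS; viability read 16 h after compound addition; % is scaled to controls: 0 for no effect and ±100 for the full control effect; nearly all actives have a fitted effect of over 60% in size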
# Cell viab unstim: unstimulated viability counter-screen for ELG1 repair hits | Potency, µM (titrated, usually from 45.9 µM), inactives show top-dose activity change, negative = loss of viability, actives largely listed as cytotoxic | cell viability counter-screen, unstimulated, luminescence | shares compounds with ELG1 DNA repair | 900 tested, 8% active;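 also: compound exposure lasted 16 hours before reading; % is scaled to controls: 0 for no effect and ±100 for the full control effect; nearly all actives have a fitted effect of over 55% in size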
# An asterisk follows results filed as active; i = inactive; ? = inconclusive; / = no result shown; ! = a repeat was not active; [ ] = another dose, or the depositor's remark. Calls follow the shape of the dose curve; as a rule, active = well fitted curve in the direction sought with a large enough effect; inconclusive = small, poorly fitted or top-dose-only effect, or another doubt; inactive = no such curve, though single readings can be large; an effect the other way counts as inactive or inconclusive. Potency is read from the fitted curve at half-maximal effect.
SMILES,MCF10A rerep,SW480 rereplic,KB-V1 MDR tox,ELG1 DNA repair,KB-3-1 tox,others
CC(C)N1CC=C(c2c[nH]c3ccccc23)CC1,41%,12%,i,?,2.1µM*,
Nc1nc(O)c(-c2ccccc2)o1,1%,-5%,/,/,/,
Nc1ccc2nc3c(c(Cl)c2c1)CCCC3,16µM*,?,?,?,?,
O=C1CC(c2ccccc2Br)c2c(c3ccccc3oc2=O)O1 (centres undefined),/,/,i,/,i,
Cc1ccc(-c2cc(-c3ccc(C)cc3)[n+](-c3ccccc3)c(-c3ccc(C)cc3)c2)cc1,?,?,i,?,5.8µM*,
CCC(=NCc1ccco1)c1c(O)n(C2CCCCC2)c(=O)[nH]c1=O,23%,2%,i,?,i,
O=c1n(Cl)c(=O)n(Cl)c(=O)n1Cl,0%,-6%,/,/,/,
COc1ccc(NP(=O)(Oc2ccccc2OC)Oc2ccccc2OC)cc1,?,?,?,21µM*,i,
CC[C@]1(c2cccc(O)c2)CCCCN(C)C1,-9%[20.6 µM],-2%[20.6 µM],/,/,/,
C[C@H]1C[C@@H](C)C(=O)[C@@H]([C@H](O)CC2CC(=O)NC(=O)C2)C1,4.6µM*,?,?,0.52µM*,3.3µM*,
COc1ccc(/C(=N/OC(C)=O)c2nccc3cc(OC)c(OC)cc23)cc1OC,5%,-5%,i,3.3µM*,i,ELG1 Luc conf=?;ELG1 MMS Luc=2%;ELG1 5FU viab=?;ELG1 MMS viab=8%;Cell viab unstim=4%
CC/C(=N\N1CCCCCC1)c1c(O)n(-c2ccccc2C)c(=O)[nH]c1=O,11%,-1%,12µM*,-15%,i,
CNC(C)[C@@H](O)c1ccc(O)cc1 (some centres undefined),-3%,0%,/,/,/,
O=C(c1ccccc1)N1CCC2(CC1)OCCO2,?,-2%[9.22 µM],?,1%,i,
O=C(COc1ccc(Br)cc1)N1CCN(Cc2c[nH]c3ccccc23)CC1,?,?,18µM*,?,i,
C[C@@H](N)[C@@H](O)c1ccc(O)c(O)c1,-1%,10%,/,/,/,
Cc1cc(C)c(NC(=O)C2CC3CCC2C3)c(C)c1 (centres undefined),10%,-8%,i,?,i,
CCC(=NCC1CCCO1)c1c(O)n(Cc2ccccc2)c(=O)[nH]c1=O (centres undefined),2%,1%,4.1µM*,-14%,i,
O=[N+]([O-])OC1CO[C@H]2C(O[N+](=O)[O-])COC12 (some centres undefined),-2%,-1%,/,/,/,
CCCC12CN3CC(C)(CN(C1)C3c1ccccn1)C2=O (centres undefined),/,/,i,/,i,
CSc1ccc(Cl)c(C(=O)OCC(=O)N2CCN(C(=O)c3ccco3)CC2)c1,0%,?,?,-4%,i,
COC(=O)[C@H]1[C@H]2C[C@@H]3c4[nH]c5cc(OC)ccc5c4CCN3C[C@H]2C[C@@H](OC(=O)/C=C/c2cc(OC)c(OC)c(OC)c2)[C@@H]1OC,5.8µM*,18µM*,i,-16%,i,
CCOC(=O)C1=Nc2ccccc2/C1=C\c1c(O)n(C)c(=O)n(C)c1=O,?,?,i,21µM*,i,
CC(=O)OCC1=C[C@H]2[C@@H]3C(C)(C)[C@]3(OC(=O)Cc3ccccc3)C[C@@H](C)[C@]2(O)[C@@H]2C=C(C)C(=O)[C@@]2(O)C1,/,/,/,/,/,Cell viab unstim=?
CC(=O)OC1CC[C@]2(C)C(CCC3C2CC[C@]2(C)C(C4=CC(=O)OC4)C(OC(C)=O)CC32O)C1 (some centres undefined),/,/,/,/,/,ELG1 Luc conf=1.4µM*;ELG1 MMS Luc=0.89µM*;ELG1 5FU viab=?;ELG1 MMS viab=1.3µM*;Cell viab unstim=0.63µM*
SMILES,MCF10A rerep,SW480 rereplic,KB-V1 MDR tox,ELG1 DNA repair,KB-3-1 tox,others
CC(=O)OC1CCC23C(=O)OC45CCC(C6=CC(=O)OC6)C4(C)CCC2C5CCC3(O)C1 (centres undefined),/,/,/,/,/,ELG1 Luc conf=1.3µM*;ELG1 MMS Luc=0.63µM*;ELG1 5FU viab=?;ELG1 MMS viab=1.3µM*;Cell viab unstim=0.44µM*
O=C(Nc1ccncc1)c1cccn(Cc2ccccc2)c1=O,0%,11%,5.8µM*,3.3µM*,?,ELG1 Luc conf=8%;ELG1 MMS Luc=2.2µM*;ELG1 5FU viab=2%;ELG1 MMS viab=2.5µM*;Cell viab unstim=?
CCc1ccc(N2C(=O)NC(=O)/C(=C\C=C\c3ccco3)C2=O)cc1,23µM*,18µM*,?,?,?,
C[C@]12CC[C@@H](O)CC1=CCC1C2CC[C@]2(C)C(=O)[C@H](F)CC12 (some centres undefined),0%,1%,i,1%,i,
C[C@]12CCC3C(CCC4=CC(O)CC[C@@]43/C=N/O)C1(O)CCC2C1=CC(=O)OC1 (some centres undefined),?,3.7µM*,0.65µM*,1.5µM*,0.29µM*,ELG1 Luc conf=1µM*;ELG1 MMS Luc=0.44µM*;ELG1 5FU viab=?;ELG1 MMS viab=1.3µM*;Cell viab unstim=0.5µM*
CCOC(=O)c1c(C)n(Cc2ccccc2)c2ccc(OCC(O)CN3C(=O)CNC3=O)cc12 (centres undefined),7%,-1%,i,?,i,
COc1ccc(CC2C(=O)NC(C)C(=O)N(C)C3C(=O)N(C)C(Cc4ccc(O)c(c4)Oc4ccc(cc4)C3O)C(=O)NC(C)C(=O)NC(C)C(=O)N2C)cc1 (centres undefined),0.26µM*,?,i,/,0.16µM*,
ClC(Cl)Cl,3%,0%,/,/,/,
CC12NC(Cc3ccccc31)c1ccccc12 (centres undefined),-1%,-2%,/,/,/,
COc1ccc(C2=CC(c3ccc(OC)c(OC)c3)c3c(c4ccccc4oc3=O)O2)cc1OC (centres undefined),2.9µM*,13µM*,i,?,?,
CCOC(=O)[C@]12Cc3cc(OC)ccc3[C@H]1N(Cc1ccccc1)C(=O)c1cc(OC)ccc12,/,/,i,/,?,
CC/C(=N\Nc1ccccc1)c1c(O)[nH]c(=O)[nH]c1=O,17%,-20%,i,4.1µM*,i,
COc1ccc(C(=O)CC2(CC(=O)c3ccc(OC)cc3)C(=O)N(C)C(=O)N(C)C2=O)cc1,-5%,-7%,i,1.6µM*,i,ELG1 Luc conf=0.5µM*;ELG1 MMS Luc=3%;ELG1 5FU viab=?;ELG1 MMS viab=1%;Cell viab unstim=-4%
CCC1C(C)=NN=C(c2ccc(OC)c(OC)c2)c2cc(OC)c(OC)cc21 (centres undefined),11%,1%,/,/,/,
